Consider 15 molecules from PubChem BioAssay (NCATS).

Structures are written as SMILES. Records with an inconclusive call do not appear. Calls of active or inactive are those of the source. Calls follow the shape of the dose curve; as a rule, active = well fitted cell-killing curve with a large enough effect; inconclusive = small, poorly fitted or top-dose-only effect, or effect the other way; inactive = no such curve, though single readings can be large or run the other way. Residues, ends and D or L forms follow the SMILES beside them. *: point of attachment. Cbz = O=C(OCc1ccccc1)*

Test [1] can be described thus: Quantitative High-Throughput drug screen in 47 multiple myeloma cell lines against the NCATS MIPE library collection: U266_ATCC cell viability assay (AID 1919864). Also: nearly all actives have a fitted effect of over 35% in size. An outline of the steps:
(§1)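 500 cells/well per myeloma line exposed to pinned MIPE 4.0 compounds for 48 h at 37 °C, 5% CO2. Viability read as ATP by CellTiter-Glo luminescence, normalised to DMSO-only (100%) and media-only (0%) wells.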

A short description of test [2]: Quantitative High-Throughput drug screen in 47 multiple myeloma cell lines against the NCATS MIPE library collection: XG6_PLB cell viability assay (AID 1919865). Also: nearly all actives have a fitted effect of over 40% in size. An outline of the steps:
as §1

Test [3] in a line: Quantitative High-Throughput drug screen in 47 multiple myeloma cell lines against the NCATS MIPE library collection: XG1_PLB cell viability assay (AID 1919866). Also: nearly all actives have a fitted effect of over 35% in size. Put shortly: as §1
Test [4] is described as follows: Quantitative High-Throughput drug screen in 47 multiple myeloma cell lines against the NCATS MIPE library collection: VP6_DJ cell viability assay (AID 1919867). Also: nearly all actives have a fitted effect of over 40% in size. Put shortly:
as §1

Test [5] is described as follows: Quantitative High-Throughput drug screen in 47 multiple myeloma cell lines against the NCATS MIPE library collection: UTMC2_PLB cell viability assay (AID 1919868). Also: nearly all actives have a fitted effect of over 55% in size. Conditions: CellTiter-Glo ATP luminescence, 48 h; viability (% of DMSO control): at 45.8 µM (top of the series). An outline of the steps: as §1
Test [6] is described as follows: Quantitative High-Throughput drug screen in 47 multiple myeloma cell lines against the NCATS MIPE library collection: PE2_PLB cell viability assay (AID 1919869). Also: nearly all actives have a fitted effect of over 35% in size. Put shortly:
as §1

Test [7] can be described thus: Quantitative High-Throughput drug screen in 47 multiple myeloma cell lines against the NCATS MIPE library collection: PCM6_Riken cell viability assay (AID 1919870). Also: nearly all actives have a fitted effect of over 30% in size. An outline of the steps:
as §1

Test [8] in a line: Quantitative High-Throughput drug screen in 47 multiple myeloma cell lines against the NCATS MIPE library collection: RPMI8226_ATCC cell viability assay (AID 1919871). Also: nearly all actives have a fitted effect of over 30% in size. Put shortly:
as §1

Test [9] can be described thus: Quantitative High-Throughput drug screen in 47 multiple myeloma cell lines against the NCATS MIPE library collection: KMS11_JCRBsus cell viability assay (AID 1919873). Also: nearly all actives have a fitted effect of over 50% in size. Put shortly:
as §1

Test [10] in a line: Quantitative High-Throughput drug screen in 47 multiple myeloma cell lines against the NCATS MIPE library collection: OPM2_DSMZ cell viability assay (AID 1919872). Also: nearly all actives have a fitted effect of over 30% in size. An outline of the steps: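 Approved and investigational drugs from MIPE 4.0 were added by pin tool to 500 cells per well. After 48 hours at 37C, ATP-based CellTiter-Glo luminescence indicated remaining viability.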
Potency is read from the fitted curve at half-maximal effect.

Consider `O=C(Nc1cc2cc[nH]c2cn1)c1ccccc1`, for which the Potency is 11800 nM (active) in test [1]; 16600 nM (active) in [2]; 16600 nM (active) in [3]; 18700 nM (active) in test [4]; 13200 nM (active) in [5]; 10500 nM (active) in test [6]. In addition, the Potency was 8330 nM (active) in test [7], 13200 nM (active) in test [8] and 11800 nM (active) in test [9].
As to `CC(C)NC[C@@H](C(=O)N1CCN(c2ncnc3c2[C@H](C)C[C@H]3O)CC1)c1ccc(Cl)cc1`, the Potency is 18700 nM (active) in test [1]; 1660 nM (active) in test [2]; 1870 nM (active) in test [3]; 833 nM (active) in [4]; 105 nM (active) in [5]; 1320 nM (active) in test [7]. Besides, the results for the Potency in [8], in [10] and in test [9] were 11800 nM (active), 18700 nM (active) and 4690 nM (active), respectively.
On to `C=C1C(=CC=C2CCC[C@]3(C)[C@@H]([C@H](C)CCCC(C)(C)O)CC[C@@H]23)C[C@@H](O)C[C@@H]1O`, for which the Potency is 4180 nM (active) in [1]; 3720 nM (active) in test [2]; 5260 nM (active) in test [3]; 5260 nM (active) in test [4]; 5260 nM (active) in test [5]; 13200 nM (active) in test [6]. The Potency in test [7] is 7430 nM (active); in test [9], 9350 nM (active).
For `CC[C@@]1([C@@H]2O[C@@H]([C@H]3O[C@@](O)(CO)[C@H](C)C[C@H]3C)C[C@H]2C)CC[C@H]([C@]2(C)CC[C@]3(C[C@H](O)[C@@H](C)[C@@H]([C@@H](C)[C@@H](OC)[C@H](C)C(=O)O)O3)O2)O1`, the Potency in [1] was 363 nM (active); in test [2], 257 nM (active); in [3] it was 363 nM (active); in [4], 512 nM (active); in test [5], 182 nM (active); in [6], 323 nM (active). Besides, the Potency in [8] is 229 nM (active); in [10], 144 nM (active); in test [9], 288 nM (active).
Regarding `CCOC(=O)[C@H](CCc1ccccc1)N[C@@H](C)C(=O)N1[C@@H](C(=O)O)C[C@H]2CCC[C@@H]21`, the Potency was 8330 nM (active) in test [1]; 7430 nM (active) in test [2]; 7430 nM (active) in test [3]; 6620 nM (active) in [4]; 8330 nM (active) in test [6]; 8330 nM (active) in [7]. Also, the Potency was 20900 nM (active) in test [8], 26400 nM (active) in [10] and 6620 nM (active) in [9].
In the case of `CS(=O)(=O)N1CCc2c(-c3cnc(N)nc3)nc(N3CCOCC3)nc21`, the Potency in test [1] was 296 nM (active); in test [2] it was 743 nM (active); in [3], 372 nM (active); in test [4] it was 418 nM (active); in test [5], 1 nM (active); in [6] it was 296 nM (active). The Potency in test [7] is 5260 nM (active); in [10], 1050 nM (active).
As for `COc1cc(C=CC(=O)CC(=O)C=Cc2ccc(O)c(OC)c2)ccc1O`, the Potency in test [1] is 34000 nM (active); in test [2], 10800 nM (active); in test [3] it was 6790 nM (active); in test [4] it was 9590 nM (active); in [6] it was 4810 nM (active); in test [7], 9590 nM (active). Moreover, the Potency in [8] is 30300 nM (active); in test [10], 21500 nM (active); in test [9], 8550 nM (active).
`Nc1ncn([C@@H]2O[C@H](CO)[C@@H](O)[C@@H]2O)c(=O)n1`: the Potency in test [1] was 10500 nM (active); in test [2], 9350 nM (active); in test [3], 2960 nM (active); in [4] it was 11800 nM (active); in test [5], 8330 nM (active); in test [6], 18700 nM (active). The Potency in [7] was 8330 nM (active); in [10], 14800 nM (active); in test [9] it was 14800 nM (active).
`CN(C)c1ccc2cc(C(=O)N[C@@H](CCCN=C(N)CCl)C(=O)NCc3ccccc3)ccc2c1`: the Potency in [1] was 2960 nM (active); in test [2] it was 935 nM (active); in test [3], 1180 nM (active); in test [4], 4690 nM (active); in test [6], 8330 nM (active); in [7] it was 4180 nM (active). In addition, the Potency in test [8] is 18700 nM (active); in [10], 18700 nM (active); in test [9], 7430 nM (active).
With `COC1=C2C[C@@H](C)C[C@H](OC)[C@@H](O)[C@@H](C)C=C(C)[C@H](OC(N)=O)[C@@H](OC)C=CC=C(C)C(=O)NC(=CC1=O)C2=O`, the Potency in test [1] was 132 nM (active); in [2], 332 nM (active); in test [3], 209 nM (active); in test [4], 132 nM (active); in test [5], 209 nM (active); in [6] it was 296 nM (active). The Potency in test [7] was 148 nM (active); in [8], 105 nM (active); in test [9], 83.3 nM (active).
For the molecule `COc1cc2ncnc(Nc3cccc(Br)c3)c2cc1OC`, in test [1], the Potency entry is “inactive”. The Potency in test [2] is 11.8 nM (active); in test [3] it was 37.2 nM (active); in test [4] it was 743 nM (active); in [6], 5900 nM (active).
Regarding `c1cncc(CN2CCC(n3ncc4c(N5CCOCC5)nc(-c5ccc6[nH]ccc6c5)nc43)CC2)c1`, the Potency in test [1] was 5260 nM (active); in test [2] it was 1660 nM (active); in test [3] it was 935 nM (active); in test [4], 3320 nM (active); in test [6], 1480 nM (active); in [7] it was 11800 nM (active). In addition, the Potency in test [8] was 6620 nM (active); in test [10] it was 14800 nM (active); in test [9] it was 590 nM (active).
In the case of `COc1ccc([C@@H]2CNC(=O)C2)cc1OC1CCCC1`, the Potency in [1] was 1180 nM (active); in test [2], 1320 nM (active); in test [3], 2640 nM (active); in [4] it was 2350 nM (active); in test [5] it was 6620 nM (active); in test [7], 1480 nM (active). Moreover, the Potency entry in test [8], in test [10] and in test [9] was “inactive” each time.
For the molecule `CC(C)C[C@@H](C=O)NC(=O)[C@H](CC(C)C)NC(=O)[C@H](CC(C)C)NC(=O)OCc1ccccc1` (Cbz-Leu-Leu-Leu-aldehyde), the Potency in test [1] was 166 nM (active); in test [2] it was 105 nM (active); in [3], 148 nM (active); in [4], 132 nM (active); in test [6], 209 nM (active); in [7], 332 nM (active). In addition, the Potency in [8] was 833 nM (active); in test [10] it was 662 nM (active); in test [9], 264 nM (active).
Regarding `COc1cccc2c1C(=O)c1c(O)c3c(c(O)c1C2=O)C[C@@](O)(C(C)=O)C[C@H]3O[C@H]1C[C@H](N)[C@H](O)[C@H](C)O1`, the Potency in test [1] was 166 nM (active); in test [2] it was 46.9 nM (active); in test [3] it was 105 nM (active); in test [4] it was 41.8 nM (active); in test [6] it was 41.8 nM (active); in test [7] it was 29.6 nM (active). The Potency in [8] was 235 nM (active); in test [10] it was 166 nM (active); in test [9], 93.5 nM (active).
